This is an account of results in ChEMBL document CHEMBL1157539, “Thousands of chemical starting points for antimalarial lead identification” (Nature, 2010).

What all share (format): functional
Assay [1] relates to Plasmodium falciparum. In words: GSK_TCMDC: Inhibition of Plasmodium falciparum 3D7 in whole red blood cells, using parasite LDH activity as an index of growth. Test compounds present at 2uM.
Assay [2] has as its system Plasmodium falciparum. Put plainly: GSK_TCMDC: Inhibition of Plasmodium falciparum Dd2 in whole red blood cells, using parasite LDH activity as an index of growth. Test compounds present at 2uM.
The subject of the next assay is HepG2. Put plainly: GSK_TCMDC: Percent inhibition of human HepG2 cell line. Test compounds present at 10uM.

Each structure is given as a SMILES string. Where “and” joins values, the source holds several entries; their conditions need not be identical. Equal entries are not always repeated.

As for `Cl.N=C(N)c1ccc2[nH]c(-c3cc4cc(C(=N)N)ccc4o3)cc2c1`, the Inhibition is on record as 94% in the assay on Plasmodium falciparum [1] and 87% with Plasmodium falciparum [2].
As for `CC(=NNC(S)=NCCc1ccccn1)c1ccccn1`, the results for the Inhibition with Plasmodium falciparum [1] and in the assay on Plasmodium falciparum [2] were 100% and 95%, respectively.
In the case of `Cl.Nc1nc(N)c2c(ccc3nn(Cc4ccccc4)cc32)n1`, the results for the Inhibition in the assay on Plasmodium falciparum [1] and with Plasmodium falciparum [2] were 97% and 88%, respectively.
The corresponding values for `CCc1cc(COc2ccc(CNCCC(C)C)cc2I)c(OCc2ccccc2)c(COc2ccc(CNCCC(C)C)cc2I)c1.Cl` are 89% and 15%.
In the case of `CN(C)C(=S)N/N=C1/C(=O)Nc2ccccc21`, the figures for the Inhibition with Plasmodium falciparum [1] and with Plasmodium falciparum [2] were 95% and 96%, respectively.
As for `COc1cc(Cc2cnc3nc(N)nc(N)c3c2C)cc(OC)c1OC`, the Inhibition with Plasmodium falciparum [1] stood at 95%; in the assay on Plasmodium falciparum [2], 98%.
Regarding `CCCN(c1ccc(O)c(CN2CCCCC2)c1)c1ccc([N+](=O)[O-])cn1.O=C(O)C(=O)O`, the figures for the Inhibition in the assay with Plasmodium falciparum [1] and in the assay on Plasmodium falciparum [2] were 99% and 96%, respectively.
`CC(CO)(CO)NCc1cc2ccc3ccsc3c2c2ccccc12.CS(=O)(=O)O`: the Inhibition in the assay on Plasmodium falciparum [1] is on record as 96%; with Plasmodium falciparum [2], 98%.
For the molecule `Nc1nc(N)c2c(Oc3ccc(Cl)c(Cl)c3)cccc2n1`, the Inhibition was found to be 95% in the assay with Plasmodium falciparum [1] and 22% in the assay on Plasmodium falciparum [2].
The corresponding values for `CCNC(=O)CCc1cccc(Br)c1` are 89% and 54%.
For `Cl.O[C@@H](c1cc(C(F)(F)F)nc2c(C(F)(F)F)cccc12)[C@H]1CCCCN1`, the Inhibition in the assay with Plasmodium falciparum [1] was 96% and 99%; in the assay on Plasmodium falciparum [2], 99%.
Turning to `CCCOc1ccc(CNCCCCCCNCc2ccc(OCCC)c3ccccc23)c2ccccc12.CS(=O)(=O)O`, the Inhibition in the assay on Plasmodium falciparum [1] is 100%; in the assay with Plasmodium falciparum [2] it was 96%.
The corresponding values for `Cc1nc(C)c(-c2ccc(Oc3ccc(Cl)c(Cl)c3)cc2)c(O)c1Br` are 97% and 96%.
The corresponding values for `Cc1nc(C)c(-c2ccc(Oc3cccc(OC(F)(F)F)c3)cc2)c(O)c1Cl` are 97% and 97%.
For `CCCCNCc1ccc(OCc2cccc(COc3ccc(CNCCCC)cc3I)c2)c(I)c1.Cl`, the Inhibition in the assay on Plasmodium falciparum [1] is on record as 87%; in the assay with Plasmodium falciparum [2], 13%.
The corresponding values for `CCCCCCn1ccc2c3c(N)nc(N)nc3ccc21` are 99% and 91%.
On to `CCOC(=O)c1c(-c2ccccc2)c(C(=O)OCC)n2ccccc12`, for which the Inhibition in the assay on Plasmodium falciparum [1] is listed as 93%; with Plasmodium falciparum [2] it was 70%.
The corresponding values for `Cc1nc(C)c(-c2ccc(Oc3ccc([S+](C)[O-])cc3)cc2)c(O)c1Br` (configuration not stated) are 91% and 64%.
The corresponding values for `CCCOc1cc2c(cc1OCCC)C(C=Cc1ccc(Cl)cc1Cl)=NC(C)C2.Cl` (configuration not stated) are 90% and 75%.
Take `CCN1C(=O)C(=NN=C(S)N2CCCC2)c2ccccc21`: the results for the Inhibition with Plasmodium falciparum [1] and in the assay with Plasmodium falciparum [2] were 91% and 9%, respectively.
With `Nc1nc(N)c2c(ccc3c2cnn3Cc2cccnc2)n1`, the Inhibition with Plasmodium falciparum [1] was 95%; with Plasmodium falciparum [2], 96%.
The corresponding values for `CCCCC#Cc1cnc2nc(N)[nH]c(=O)c2n1` are 89% and 2%.
For the molecule `Cc1nc(N)nc(N)c1-c1ccc(Br)c(Br)c1`, the Inhibition in the assay with Plasmodium falciparum [1] is given as 94%; in the assay on Plasmodium falciparum [2], 1%.
As to `Nc1nc(N)c2c(Sc3ccccc3)cccc2n1`, the Inhibition in the assay with Plasmodium falciparum [1] is given as 97%; in the assay on Plasmodium falciparum [2] it was 0%.
Take `N=C(N)NC(=O)Nc1cc(Br)c(Cl)c(C(F)(F)F)c1`: the Inhibition was 100% in the assay on Plasmodium falciparum [1] and 91% in the assay with Plasmodium falciparum [2].
Take `CCCCNCc1cc(Cl)c2ccccc2c1O.Cl`: the Inhibition in the assay on Plasmodium falciparum [1] and with Plasmodium falciparum [2] was 100% in each case.
Regarding `COc1ccc(Cc2cnc3nc(N)nc(N)c3c2C)cc1OC.O=S(=O)(O)CCO`, the Inhibition is recorded as 93% in the assay with Plasmodium falciparum [1] and 97% in the assay with Plasmodium falciparum [2].
Take `CCCCN(CCCC)CCCN(CCCN(CCCC)CCCC)c1cc(C)nc(Nc2ccc(Cl)cc2)n1.O=C(O)C(=O)O`: the Inhibition in the assay on Plasmodium falciparum [1] was 100%; with Plasmodium falciparum [2], 99%.
The corresponding values for `COc1ccc2nc3cc(Cl)ccc3c(Nc3ccc(Oc4ccc(Nc5c6ccc(Cl)cc6nc6ccc(OC)cc56)cc4)cc3)c2c1.Cl` are 86% and 93%.
The corresponding values for `COc1ccc(OC)c(CC2c3ccc(Br)c(O)c3CCN2C)c1.Cl` (configuration not stated) are 98% and 97%.
The corresponding values for `N=C(NCC1CC1c1ccccc1)c1cccc(C(=N)NCC2CC2c2ccccc2)n1` (configuration not stated) are 95% and 0%.
For the molecule `Cl.Oc1ccc2c(CNC3CCCCC3)c(O)ccc2c1CNC1CCCCC1`, the Inhibition in the assay on Plasmodium falciparum [1] and in the assay with Plasmodium falciparum [2] was 100% throughout.
Regarding `CN(C)S(=O)(=O)n1ccc2c3c(N)nc(N)nc3ccc21`, the results for the Inhibition with Plasmodium falciparum [1] and with Plasmodium falciparum [2] were 94% and 0%, respectively.
With `CC(C)(C)c1ccc(Cc2cccc3nc(N)nc(N)c23)cc1`, the Inhibition in the assay on Plasmodium falciparum [1] worked out at 100%; in the assay on Plasmodium falciparum [2], 51%.
The corresponding values for `COc1cccc2c(O)c(CNC3CCCCC3)ccc12.Cl` are 100% and 98%.
The corresponding values for `Cc1c(C(C)(C)C)ccc2nc(N)nc(N)c12` are 89% and 0%.
On to `Cc1cc(O)c(-c2ccc(OCc3ccc(Cl)cc3)cc2)c(C)n1`, for which the Inhibition is listed as 93% with Plasmodium falciparum [1] and 76% with Plasmodium falciparum [2].
The corresponding values for `COc1ccc(Cc2c(Cl)nc3nc(N)nc(N)c3c2C)c(OC)c1OC` are 98% and 0%.
The corresponding values for `CCCc1cc(Cc2cnc(N)nc2N)cc2c1OC(C)(C)C2.Cl` are 89% and 3%.
Regarding `O=[N+]([O-])c1ccc(Nc2nc(N/N=C/c3cccc(O)c3)nc(N3CCCC3)n2)cc1`, the Inhibition in the assay on Plasmodium falciparum [1] stood at 88%; with Plasmodium falciparum [2], 9%; in the assay on HepG2, 0%.
The corresponding values for `CCOC(=O)C(C)(C)Oc1ccc(C(=C2CC(C)(C)CC(C)(C)C2)c2ccc(O)cc2)cc1` are 92%, 78% and 0%.
With `COc1ccc(-n2ncc(C(=O)N3CCC4(C3)C(=O)N(c3ccccc3)c3ccccc34)c2C)cc1` (configuration not stated), the Inhibition with Plasmodium falciparum [1] is reported as 88%; in the assay with Plasmodium falciparum [2], 91%; in the assay on HepG2, 45%.
